Screens as filed in PubChem BioAssay.
A selection: hits, their analogues and other compounds. The true share with any hit is near 2.8%.
NSD2 HMT inh: NSD2 (human) methyltransferase inhibition | O96028 | NSD2 peptide methylation, AlphaScreen, 120 min | inhibition, % at 12.5 µM | actives 0.54% (n = 310,000) | AID 743445; in the data active = inhibition above about 50%
Target sequence (O96028 whole entry, looked up): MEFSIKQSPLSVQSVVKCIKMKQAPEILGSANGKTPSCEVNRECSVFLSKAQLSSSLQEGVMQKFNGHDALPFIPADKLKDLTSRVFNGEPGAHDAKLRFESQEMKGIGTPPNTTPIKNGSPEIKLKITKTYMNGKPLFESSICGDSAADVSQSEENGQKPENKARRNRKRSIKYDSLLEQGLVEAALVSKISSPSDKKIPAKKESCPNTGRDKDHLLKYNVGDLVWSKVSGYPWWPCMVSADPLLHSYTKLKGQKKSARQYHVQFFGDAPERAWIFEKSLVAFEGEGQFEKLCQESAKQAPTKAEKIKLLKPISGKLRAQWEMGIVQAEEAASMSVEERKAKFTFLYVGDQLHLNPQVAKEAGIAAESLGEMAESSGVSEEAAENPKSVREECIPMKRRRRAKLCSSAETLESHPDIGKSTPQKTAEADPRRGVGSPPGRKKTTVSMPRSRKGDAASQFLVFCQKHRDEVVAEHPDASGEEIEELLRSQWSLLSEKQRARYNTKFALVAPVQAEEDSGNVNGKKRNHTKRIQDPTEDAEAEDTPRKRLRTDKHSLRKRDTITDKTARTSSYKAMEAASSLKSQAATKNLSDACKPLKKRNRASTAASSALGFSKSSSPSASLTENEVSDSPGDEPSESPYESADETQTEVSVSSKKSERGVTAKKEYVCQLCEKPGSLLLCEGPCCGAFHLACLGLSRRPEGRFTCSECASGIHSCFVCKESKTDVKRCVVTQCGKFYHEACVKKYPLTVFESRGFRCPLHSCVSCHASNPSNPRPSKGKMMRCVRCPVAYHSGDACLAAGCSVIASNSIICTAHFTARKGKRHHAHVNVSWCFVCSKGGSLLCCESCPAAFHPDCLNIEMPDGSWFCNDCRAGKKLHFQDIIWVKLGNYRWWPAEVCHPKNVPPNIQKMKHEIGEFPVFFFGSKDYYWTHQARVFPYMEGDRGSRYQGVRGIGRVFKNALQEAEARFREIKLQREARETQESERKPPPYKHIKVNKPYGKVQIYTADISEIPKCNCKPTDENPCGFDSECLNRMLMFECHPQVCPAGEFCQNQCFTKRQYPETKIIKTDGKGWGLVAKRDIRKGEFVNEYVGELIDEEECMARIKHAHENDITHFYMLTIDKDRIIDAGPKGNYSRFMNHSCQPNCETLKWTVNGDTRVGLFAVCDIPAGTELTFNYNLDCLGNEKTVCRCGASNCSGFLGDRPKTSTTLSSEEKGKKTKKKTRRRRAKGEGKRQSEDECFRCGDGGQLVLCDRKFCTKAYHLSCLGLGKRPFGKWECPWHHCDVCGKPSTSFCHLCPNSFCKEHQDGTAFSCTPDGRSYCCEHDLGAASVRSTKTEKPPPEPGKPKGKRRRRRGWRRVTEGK
PAX8 reporter: PAX8 transcriptional activity inhibition; AID 652154; actives 1.2% (n = 360,000); RMG-I TPO-luciferase reporter, SteadyGlo, 24 h; inhibition, % at 12.6 µM;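 active = mean replicate inhibition at least 60% with every replicate also reaching 60%; inconclusive = only one of the two criteria is met; inactive = mean below 60% and not all replicates reaching 60%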;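 also: luciferase light reporting Pax8 driven TPO promoter activity; plate controls were median of neutral control wells for no effect and mitoxantrone controls for full effect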
Glyco luc inh: N-linked glycosylation inhibition; D54 ERlucT glycosylation luciferase reporter, 24 h; percent of 100 nM tunicamycin response; reporter increase, % at 12.5 µM; actives 0.23% (n = 360,000);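 active = mean luciferase reporter signal, scaled so untreated is 0 and the glycosylation-blocking control 100, at or above a set limit in every replicate; inconclusive = mean reaches the limit but not every replicate does; inactive = mean below the limit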;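 also: luciferase carries N-glycosylation sites so blocking glycosylation raises the light; 0% = median of neutral control wells and 100% = median of 100 nM tunicamycin wells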
LMP1 NFkB inh: reduces LMP1-driven NF-kappaB luciferase signal; LMP1-induced NF-kappaB luciferase reporter cells, luminescence; inhibition, % at 12.5 µM; actives 0.69% (n = 350,000); in the data active = inhibition above about 41%; inconclusive = no clear call, values can overlap the other calls;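 also: 0% = neutral control wells and 100% = reference inhibitor control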
Shn3 3UTR inh: inhibitors of Schnurri-3 3'UTR reporter in osteoblasts. AID 588674. Clone20 osteoblast Shn3 3'UTR firefly luciferase, 24 h. actives 0.52% (n = 360,000). inhibition, % at 12.5 µM;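 active = mean inhibition of at least 75% with every replicate also reaching 75%; inconclusive = mean inhibition at least 75% but some replicate below; inactive = mean inhibition below 75%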;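 also: 0% = median of neutral control wells and 100% = pilot-screen positive control compound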
HIV Env fusion: blocks HIV Env-driven cell-cell fusion; HeLa-JRFL Env/CEM21 cell fusion, luciferase; inhibition, % at 12.3 µM; actives 1.1% (n = 360,000);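 active = mean replicate inhibition score of at least 50 and every replicate individually at or above 50; inconclusive = only one of the two criteria met; inactive = mean below 50 and not all replicates reaching 50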;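 also: 0% = plate neutral controls and 100% = maraviroc near 300 nM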
* marks the source's active call; other numbers are inactive results; [ ] = dose if it differs, or a comment.

How did Cc1noc(C)c1S(=O)(=O)Nc1ccc2c(c1)C(=O)N([C@@H](C)CO)C[C@@H](C)[C@H](CN(C)C(=O)Nc1ccc(C(F)(F)F)cc1)OCCCC[C@@H](C)O2 do in these assays?
PAX8 reporter: 66*; HIV Env fusion: 15[16.7 µM]

What do the screens show for `CCC(=O)Nc1cccc(C(=O)/C=C/c2cc(Br)ccc2OC)c1`?
NSD2 HMT inh: 6; Glyco luc inh: -19; LMP1 NFkB inh: 67*; Shn3 3UTR inh: -14

How did COc1cccc(/C=N/Nc2nc(Nc3ccc([N+](=O)[O-])cc3)nc(N3CCCC3)n2)c1O do in these assays?
NSD2 HMT inh: -3; PAX8 reporter: 95*; Glyco luc inh: -14; LMP1 NFkB inh: 3; Shn3 3UTR inh: 89*; HIV Env fusion: 22

How did O=C(c1ccccc1F)N1CC(=O)N2[C@@H](CO)[C@@H](c3ccc(C#Cc4ccc(F)cc4)cc3)[C@@H]2C1 do in these assays?
PAX8 reporter: 108*

What do the screens show for `CC[N+]1(C)CCC(O)(/C=C/c2ccccc2)C(C(=O)/C=C/c2ccccc2)C1` (stereo not drawn)?
NSD2 HMT inh: 33; PAX8 reporter: 67*; Glyco luc inh: -7; LMP1 NFkB inh: -3; Shn3 3UTR inh: 99*; HIV Env fusion: -62

What do the screens show for `O=C(NCC(c1cccnc1)N1CCN(c2ccc(F)cc2)CC1)c1ccccc1` (stereo not drawn)?
NSD2 HMT inh: -2; Glyco luc inh: -2; LMP1 NFkB inh: 14; Shn3 3UTR inh: 14

What do the screens show for `Cc1ccc(S(=O)(=O)Nc2ccc3c(c2)C(=O)N([C@H](C)CO)C[C@@H](C)[C@H](CN(C)C(=O)Nc2ccc(F)cc2)OCCCC[C@@H](C)O3)cc1`?
PAX8 reporter: 61*; HIV Env fusion: -30[16.7 µM]

How did Cc1cccc2sc(NNC(=O)c3ccc(S(=O)(=O)N4CCCC(C)C4)cc3)nc12 (stereo not drawn) do in these assays?
Glyco luc inh: -8; LMP1 NFkB inh: 8; Shn3 3UTR inh: 23

Results for Cc1ccc(S(=O)(=O)N(C)C[C@H]2Oc3c(NS(=O)(=O)c4ccccc4)cccc3C(=O)N([C@@H](C)CO)C[C@H]2C)cc1 ?
HIV Env fusion: -24[16.7 µM]

How did COCCNC(=O)NC12CC3CC(CC(C3)C1)C2 do in these assays?
NSD2 HMT inh: -1; PAX8 reporter: 5; Glyco luc inh: 2; LMP1 NFkB inh: 4; Shn3 3UTR inh: 5; HIV Env fusion: 3

What do the screens show for `CC(=O)C1=C(C)N(Cc2ccc(Cl)cc2)C(=S)NC1c1ccccc1` (stereo not drawn)?
NSD2 HMT inh: 3; PAX8 reporter: 12; HIV Env fusion: inconclusive

What do the screens show for `O=C(Nc1nc(-c2ccccn2)cs1)c1ccco1`?
NSD2 HMT inh: 4; PAX8 reporter: -20; Glyco luc inh: -6; LMP1 NFkB inh: 10; Shn3 3UTR inh: 35; HIV Env fusion: 22

What do the screens show for `O=C(NCCOc1ccccc1)c1ccc2c(c1)OCO2`?
NSD2 HMT inh: 1; Glyco luc inh: -21; LMP1 NFkB inh: 66*; Shn3 3UTR inh: -4

How did COc1cccc(S(=O)(=O)N(C)C[C@@H]2Oc3cc(C4=CCCCC4)ccc3S(=O)(=O)N([C@@H](C)CO)C[C@H]2C)c1 do in these assays?
PAX8 reporter: 77*; HIV Env fusion: 27[16.7 µM]

How did C[C@H]1CN([C@@H](C)CO)C(=O)Cc2cc(NC(=O)Nc3ccccc3)ccc2O[C@H]1CN(C)S(=O)(=O)c1ccccc1 do in these assays?
PAX8 reporter: 20; HIV Env fusion: 70*[16.7 µM]

How did C[C@@H]1CN([C@@H](C)CO)C(=O)c2cc(NC(=O)Nc3ccc(F)cc3)ccc2O[C@@H](C)CCCCO[C@@H]1CN(C)C do in these assays?
PAX8 reporter: -7; HIV Env fusion: -18[16.7 µM]

How did CC1(C)N=C(N)N=C(N)N1c1ccc(OCCCOc2ccccc2)c(Cl)c1 do in these assays?
NSD2 HMT inh: 1; PAX8 reporter: 71*; Glyco luc inh: -15; LMP1 NFkB inh: -5; Shn3 3UTR inh: -7; HIV Env fusion: 2

Results for C[C@@H]1CN([C@H](C)CO)C(=O)c2cc(NC(=O)CCN3CCOCC3)ccc2O[C@H]1CN(C)CC1CCCCC1 ?
PAX8 reporter: -17; HIV Env fusion: -1[16.7 µM]

How did Cc1onc(-c2ccccc2)c1C(=O)NC(=S)NNC(=O)c1ccc(O)cc1O do in these assays?
NSD2 HMT inh: -3; PAX8 reporter: 86*; Glyco luc inh: -11; LMP1 NFkB inh: 43*; Shn3 3UTR inh: 77; HIV Env fusion: 24

How did C[C@H](CO)N1C[C@H](C)[C@@H](CN(C)Cc2ccc(Cl)c(Cl)c2)Oc2c(NC(=O)c3nc4ccccc4s3)cccc2C1=O do in these assays?
HIV Env fusion: 8[16.7 µM]

Results for Cc1ccc(C(=O)N2CCN(S(=O)(=O)c3ccccc3)CC2)s1 ?
NSD2 HMT inh: 9; PAX8 reporter: 8; Glyco luc inh: 0; LMP1 NFkB inh: 1; Shn3 3UTR inh: -12; HIV Env fusion: -396

What do the screens show for `NCC[C@@H]1CC[C@@H](NS(=O)(=O)c2ccc(Cl)cc2)[C@@H](CO)O1`?
PAX8 reporter: -11; HIV Env fusion: -3[16.7 µM]

Results for COCCNC(=O)NC12CC3(C)CC(C)(CC(C)(C3)C1)C2 ?
NSD2 HMT inh: -4; PAX8 reporter: 21; Glyco luc inh: 2; LMP1 NFkB inh: 57*; Shn3 3UTR inh: -10; HIV Env fusion: 18

Results for Cc1cc(N2CCN(c3nc4ccccc4s3)CC2)n2ncnc2n1 ?
NSD2 HMT inh: -4; Glyco luc inh: 7; LMP1 NFkB inh: 5; Shn3 3UTR inh: 51; HIV Env fusion: 87*

Results for COc1ccc(Nc2nc(N3CCCCC3)c3ccccc3n2)cc1 ?
NSD2 HMT inh: 6; Glyco luc inh: -4; LMP1 NFkB inh: 11; Shn3 3UTR inh: 83

How did O=C(CCSc1nc2ccccc2s1)N/N=C/c1c(O)ccc2ccccc12 do in these assays?
PAX8 reporter: 47; Glyco luc inh: -7; LMP1 NFkB inh: -10; Shn3 3UTR inh: 87*; HIV Env fusion: 20

What do the screens show for `O=C(Nc1cccc(F)c1)N[C@H]1CC[C@H](CCNS(=O)(=O)c2cccc(Cl)c2)O[C@@H]1CO`?
PAX8 reporter: -26; HIV Env fusion: inconclusive

Results for CC(=O)NC(c1ccccc1)c1cc([N+](=O)[O-])c2cccnc2c1O (stereo not drawn) ?
NSD2 HMT inh: 3; PAX8 reporter: 14; Glyco luc inh: 14; LMP1 NFkB inh: 2; Shn3 3UTR inh: -11; HIV Env fusion: 9

What do the screens show for `C[C@H]1CCCCO[C@H](CN(C)Cc2ccc3c(c2)OCO3)[C@@H](C)CN([C@@H](C)CO)C(=O)c2cc(NC(=O)Nc3ccc(C(F)(F)F)cc3)ccc2O1`?
PAX8 reporter: 67*; HIV Env fusion: inconclusive
